The results in this text go back to PubChem BioAssay (NCI).

Some test systems named below: NCI-H23 lung; NCI-H226 lung; NCI-H322M lung; HOP-62 NSCLC; NCI-H460 lung; HOP-92 NSCLC; NCI-H522 lung; A549/ATCC NSCLC; 786-0 renal; COLO 205 colon.
Experiment in all cases: NCI-60 one-dose screen, 48 h (100 = growth as untreated, 0 = no growth, -100 = all killed)
Common to all, as to settings: 10 µM unless noted

The structures appear in SMILES notation. This is part of a sample that, as a whole, favours compounds with a hit. Of some 83,000 tested, about 20% had one in any assay.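 Method: cells in 96-well plates; compound added at one concentration; 48 h incubation; percent growth measured; values under 10 scored active.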 Values without a mark were called inactive. Active and inactive are the calls of the source.

Turning to `COC(=O)[C@]12CC[C@@H](C)[C@H](C)[C@@H]1C1=CC[C@@H]3[C@@]4(C)C(C=O)=C[C@@](C)(COC(=O)c5ccco5)[C@@H]4[C@H](O)C[C@@]3(C)[C@]1(C)CC2`, the growth is -13.5% (active) in the assay with NCI-H23 lung; -41.5% (active) in the assay with NCI-H226 lung; 33.1% in the assay with NCI-H322M lung; -7.36% (active) in the assay with HOP-62 NSCLC; -59.6% (active) in the assay with NCI-H460 lung; -54.7% (active) in the assay with HOP-92 NSCLC. The growth was -47.9% (active) in the assay on NCI-H522 lung, 7.92% (active) with A549/ATCC NSCLC, -22.9% (active) in the assay on 786-0 renal and -78.6% (active) with COLO 205 colon.
Turning to `FC(F)(F)c1ccccc1-c1cn2c(ccc3ccccc32)n1`, the growth in the assay with NCI-H23 lung is 85.3%; in the assay on NCI-H226 lung it was 77.5%; in the assay with NCI-H322M lung, 96.1%; with HOP-62 NSCLC it was 60.4%; with NCI-H460 lung, 85.3%; in the assay with HOP-92 NSCLC, 79.9%. Moreover, the growth in the assay on NCI-H522 lung was 49%; in the assay with A549/ATCC NSCLC, 80%; with 786-0 renal, 94.9%; in the assay on COLO 205 colon, 102%.
As to `COc1cc(-c2nn(-c3cccc(NC(=O)c4ccc(N5CCOCC5)c(C(F)(F)F)c4)c3)cc2-c2ccncc2)ccc1Cl`, the growth in the assay on NCI-H23 lung is 15.6%; in the assay with NCI-H226 lung, 42.5%; with NCI-H322M lung, 54.2%; in the assay on HOP-62 NSCLC, 29.5%; with NCI-H460 lung, 5.02% (active); in the assay on HOP-92 NSCLC, 11.5%. Further, the growth in the assay on NCI-H522 lung was 0.2% (active); in the assay with A549/ATCC NSCLC, 3.58% (active); with 786-0 renal it was -3.26% (active); in the assay with COLO 205 colon it was -43.4% (active).
As for `O=C(/C=C/c1c[nH]c2ccccc12)c1ccc(O)c(CN2CCN(c3ccc(F)cc3)CC2)c1`, the growth is 99.8% with NCI-H23 lung; 100% with NCI-H226 lung; 103% with NCI-H322M lung; 95.9% in the assay with HOP-62 NSCLC; 106% in the assay on NCI-H460 lung; 95.5% with HOP-92 NSCLC. Further, the growth in the assay on NCI-H522 lung was 102%; in the assay on A549/ATCC NSCLC it was 99.5%; with 786-0 renal it was 103%; in the assay with COLO 205 colon, 109%.
With `C1=Cc2ccccc2N(c2nnc(-c3ccccc3)o2)c2ccccc21`, the growth was 103% in the assay with NCI-H23 lung; 81.7% in the assay on NCI-H226 lung; 92.2% in the assay with NCI-H322M lung; 99.5% with HOP-62 NSCLC; 49.8% with NCI-H460 lung; 84.7% in the assay with HOP-92 NSCLC. For the same compound, the growth in the assay with NCI-H522 lung was 92.8%; in the assay with A549/ATCC NSCLC, 92.6%; in the assay on 786-0 renal it was 100%; in the assay on COLO 205 colon it was 91.3%.
For the compound `COc1ccc(-c2cc(-c3ccccc3)nc(SCCCC(=O)NO)n2)cc1OC`, the growth was -2.44% (active) in the assay with NCI-H23 lung; 10.4% in the assay with NCI-H226 lung; 17.1% in the assay on NCI-H322M lung; 5.03% (active) in the assay with HOP-62 NSCLC; 1.88% (active) in the assay with NCI-H460 lung; -10.6% (active) in the assay with HOP-92 NSCLC. In addition, the growth was -22.8% (active) with NCI-H522 lung, -17.1% (active) in the assay on A549/ATCC NSCLC, 0.761% (active) in the assay with 786-0 renal and 23.7% in the assay with COLO 205 colon.
Consider `COc1cc(-c2nn(-c3cccc(NC(=O)c4ccccc4)c3)cc2-c2ccncc2)ccc1Cl`, for which the growth was 33.8% in the assay with NCI-H23 lung; 39.1% in the assay with NCI-H226 lung; 52.3% with NCI-H322M lung; 27.1% with HOP-62 NSCLC; 2.74% (active) in the assay with NCI-H460 lung; 9.19% (active) in the assay on HOP-92 NSCLC. Besides, the growth in the assay on NCI-H522 lung is -29.6% (active); with A549/ATCC NSCLC, 4.81% (active); in the assay on 786-0 renal, 21.3%; in the assay on COLO 205 colon it was 2.21% (active).
With `O=C(/C=C/c1cc(-c2ccc3c(c2)OCO3)n[nH]1)c1ccc2c(c1)OCO2`, the growth was 94.6% with NCI-H23 lung; 89.4% in the assay with NCI-H226 lung; 86.6% with NCI-H322M lung; 96.9% with HOP-62 NSCLC; 97.5% in the assay on NCI-H460 lung; 77.7% in the assay on HOP-92 NSCLC. The growth in the assay with NCI-H522 lung is 72%; in the assay on A549/ATCC NSCLC it was 90.7%; with 786-0 renal, 99.2%; in the assay on COLO 205 colon, 97.7%.
As for `Cc1cc(N/N=C/c2nc(-c3ccc(Br)cc3)oc2C)c2cc(Cl)ccc2n1`, the growth in the assay on NCI-H23 lung was 101%; in the assay on NCI-H226 lung, 84.7%; in the assay with NCI-H322M lung, 91.9%; with HOP-62 NSCLC, 107%; with NCI-H460 lung, 12.8%; with HOP-92 NSCLC, 72%. Moreover, the growth in the assay with NCI-H522 lung is 76.5%; in the assay with A549/ATCC NSCLC, 65.5%; in the assay on 786-0 renal, 34.1%; with COLO 205 colon it was 104%.
Take `CC(C)(C)n1cc(-c2ccnc(NCCCNS(=O)(=O)c3ccc(Cl)cc3)c2)c(-c2cccc(O)c2)n1`: the growth was 14% in the assay with NCI-H23 lung; 14% in the assay with NCI-H226 lung; 10.6% with NCI-H322M lung; 9.75% (active) in the assay with HOP-62 NSCLC; -66.7% (active) in the assay with NCI-H460 lung; -2.33% (active) in the assay on HOP-92 NSCLC. Also, the growth in the assay with NCI-H522 lung was -55.7% (active); in the assay on A549/ATCC NSCLC it was 9.33% (active); in the assay with 786-0 renal, -35.2% (active); in the assay with COLO 205 colon, -86.8% (active).
On to `CC1=C(C#N)C(=O)NC(C)C1` (stereo not given), for which the growth in the assay on NCI-H23 lung is 92.8%; in the assay on NCI-H226 lung, 111%; in the assay on NCI-H322M lung, 106%; in the assay on HOP-62 NSCLC, 99.4%; in the assay on NCI-H460 lung, 107%; in the assay on HOP-92 NSCLC it was 83.1%. For the same compound, the growth with NCI-H522 lung is 107%; in the assay on A549/ATCC NSCLC, 95.3%; with 786-0 renal, 97.6%; in the assay on COLO 205 colon, 108%.
As for `Cc1cc(C)n(-c2nnc3n2N=C(c2ccc(-c4ccccc4)cc2)CS3)n1`, the growth in the assay with NCI-H23 lung is 75.7%; in the assay on NCI-H226 lung it was 68.4%; with NCI-H322M lung, 71.1%; in the assay on HOP-62 NSCLC it was 54.7%; in the assay with NCI-H460 lung, 45.1%; with HOP-92 NSCLC it was -2.12% (active). In addition, the growth was 29.2% in the assay with NCI-H522 lung, 31.5% in the assay with A549/ATCC NSCLC, 59.9% with 786-0 renal and 39.8% in the assay on COLO 205 colon.
For the compound `O=C(NS(=O)(=O)c1ccccc1)n1cc(-c2ccncc2)c(-c2ccc(Cl)c(O)c2)n1`, the growth is 104% in the assay on NCI-H23 lung; 103% in the assay with NCI-H226 lung; 103% in the assay with NCI-H322M lung; 119% in the assay on HOP-62 NSCLC; 107% in the assay with NCI-H460 lung; 99.6% with HOP-92 NSCLC. In addition, the growth was 85.4% with NCI-H522 lung, 98.3% with A549/ATCC NSCLC, 100% in the assay with 786-0 renal and 111% with COLO 205 colon.
